Laboratory results reported in ChEMBL document CHEMBL3433997, “St. Jude Leishmania screening dataset” (2016).

What was measured:
Type in all cases: functional
[1] = molecular target: Solute carrier family 2, facilitated glucose transporter member 1 (Homo sapiens) (UniProt P11166); experiment: ST_JUDE_LEISH: Cytotoxicity at 2uM final concentration against transgenic Leishmania Mexicana promastigotes LmGLUT1 that are glucose transport deficient and complemented with the human glucose transporter GLUT1. Activity is measured by DNA content using SYBR green in vitro
Sequence of Solute carrier family 2, facilitated glucose transporter member 1 (Homo sapiens) (P11166 whole entry): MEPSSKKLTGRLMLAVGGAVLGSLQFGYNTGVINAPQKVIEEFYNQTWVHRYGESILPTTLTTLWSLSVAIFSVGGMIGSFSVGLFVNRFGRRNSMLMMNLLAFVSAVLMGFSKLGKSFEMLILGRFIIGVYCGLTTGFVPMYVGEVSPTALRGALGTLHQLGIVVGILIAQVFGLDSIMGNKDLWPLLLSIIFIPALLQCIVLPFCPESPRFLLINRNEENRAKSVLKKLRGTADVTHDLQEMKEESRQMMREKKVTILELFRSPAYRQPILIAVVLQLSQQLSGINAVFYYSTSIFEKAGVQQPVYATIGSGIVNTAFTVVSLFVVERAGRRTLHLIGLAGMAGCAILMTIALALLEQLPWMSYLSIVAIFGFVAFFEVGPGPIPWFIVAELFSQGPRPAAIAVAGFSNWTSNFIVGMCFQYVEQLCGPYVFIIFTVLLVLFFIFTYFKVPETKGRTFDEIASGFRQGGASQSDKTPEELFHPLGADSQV

[2] = molecular target: Hexose transporter 1 (Plasmodium falciparum) (UniProt O97467); experiment: ST_JUDE_LEISH: Cytotoxicity at 2uM final concentration against transgenic Leishmania Mexicana promastigotes LmPfHT that are glucose transport deficient and complemented with the Plasmodium falciparum hexose transporter. Activity is measured by DNA content using SYBR green in vitro
[3] = molecular target: Glucose transporter (Leishmania mexicana) (UniProt O61059); experiment: ST_JUDE_LEISH: Cytotoxicity at 2uM final concentration against transgenic Leishmania Mexicana promastigotes LmGT2 that are glucose transport deficient and complemented with the L. Mexicana glucose transporter 2. Activity is measured by DNA content using SYBR green in vitro

Structure (SMILES)	inhibition [1]	inhibition [2]	inhibition [3]
CC1(C)N=C(N)N=C(N)N1OCCCOc1cc(Cl)c(Cl)cc1Cl	3.4%	4.05%	2.71%
O=C(/C=C/c1cccs1)NCC(NCCCNc1cc(=O)c2ccccc2[nH]1)c1cc(Br)cc(Br)c1 (centres undefined)	4.13%	3.76%	4.57%
CN(CC1CCC(NC(=O)/C=C/c2ccc(Cl)c(Cl)c2)CC1)C1CCC(c2c[nH]c3ccccc23)CC1 (centres undefined)	-0.25%	0.8%	2.15%
CC(C)C[C@H](Nc1ccc(C#N)c2ccccc12)C(=O)NC(C)(C)C12CC3CC(CC(C3)C1)C2	4.34%	5.78%	2.11%
CN(C)CCNc1ncnc2c1[nH]c1ccc(Br)cc12	1.62%	4.67%	1.38%
Cc1nnsc1C(=O)Nc1cccc(-c2ccc(-c3nc4cccc(C)c4[nH]3)s2)c1	1.88%	1.77%	3.82%
COc1ccc(C)cc1NC(=O)CSc1nc2cccnc2n1C1CCCCC1	5.9%	4.88%	3.28%
COc1ccc(C=Cc2cc(=N)c3ccccc3[nH]2)cc1	3.18%	2.77%	0.89%
c1ccc2sc(-c3csc(Nc4ccncc4)n3)nc2c1	-1.14%	1.09%	6.37%
Cc1oc(-c2ccccc2)nc1CCOc1ccc(C[C@H](Nc2ccccc2C(=O)c2ccccc2)C(=O)NCc2ccccn2)cc1	4.4%	4.88%	4.35%
O=C(/C=C/c1ccc(Cl)c(Cl)c1)NCCCCCN1CCCC(CNC(=O)/C=C/c2ccccc2)C1 (centres undefined)	-0.59%	-0.44%	-0.59%
CC(C)CCn1c(Sc2ccc(C#N)c([N+](=O)[O-])c2)nnc1-c1ccc(N(C)C)cc1	0.76%	0.92%	0.35%
O=C(Nc1ccc(Cl)cc1)OCCn1nnnc1C(c1ccc(Cl)cc1)N1CCOCC1 (centres undefined)	2.79%	0.7%	2.38%
CCC(Cc1cnc2nc(N)nc(N)c2n1)c1ccc(C(=O)N[C@@H](CCC(=O)O)C(=O)O)cc1 (some centres undefined)	11.9%	22.1%	3.38%
CC(=O)Nc1ccc(CNC2Cc3ccc(-c4ccc(Cl)c(Cl)c4)cc3C2)cc1 (centres undefined)	-0.97%	-1.57%	-0.25%
CCCCCCCN1CC[C@@H](CCCc2ccnc3ccc(OCC4CCCNC4)cc23)[C@@H](CC)C1 (some centres undefined)	4.6%	3.17%	1.43%
CN(C)CCOc1ccc2c(c1)OC(C)(C)C=C2c1cccc2ccccc12	4.01%	3.57%	3.75%
Cc1cc(N2CCN(CC3CCN(C)CC3)CC2)nc(Nc2ccc(Cl)cc2)n1	0.56%	0.64%	2.21%
CS(=O)(=O)Cc1ccc(Nc2nccc(-c3c(-c4cccc(C(=O)Nc5c(F)cccc5F)c4)nn4ccccc34)n2)cc1	21.4%	10.2%	2.15%
COc1cc2nc(N3CCC(CNC(=O)c4ccc(-c5ccc(C(F)(F)F)cc5)cc4)CC3)nc(N)c2cc1OC	2.82%	2.34%	-0.23%
O=C(CC(c1ccccc1)c1ccccc1O)N1CCOCC1 (centres undefined)	0.4%	1.12%	-0.06%
CCCOc1ccc(C(F)(F)F)cc1NC(=O)c1nc2nc(C)cc(C)n2n1	6.01%	5.05%	1.31%
O=C(/C=C/c1ccc(Cl)c(Cl)c1)N1CCC(CN2CCC(c3c[nH]c4cnccc34)CC2)CC1	4.52%	3.14%	4.67%
O=C(Nc1ccc(F)cc1)c1ccc(C(=O)NC2CCN(CC3CCCCC3)CC2)cc1	19.2%	16.6%	11.7%
Cc1cc(C)c2c(c1)C(=NO)CCN2	-1.86%	1.76%	-0.32%
CCn1c(-c2nonc2N)nc2c(-c3cccc(NC(=O)Nc4ccc5c(c4)CCC5)c3)ncc(OCCCN)c21	2.61%	3.19%	2.89%
COc1ccc2nccc(N3CCC(SCCNCc4ccc5c(n4)NC(=O)CO5)C3)c2n1 (centres undefined)	0.4%	2.93%	2.08%
Cc1ccc2c(N/N=C/c3cccc([N+](=O)[O-])c3)cc(C)nc2c1	8.19%	4.7%	3.94%
